Data published in PubChem BioAssay (NCI).
Compounds without any hit were thinned out: in the full panel of roughly 83,000, 20% have a hit.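 Note: values are percent growth. 100 is the growth of untreated cells, values between 100 and 0 indicate rising inhibition; between -100 and 0 indicates cell death.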 Active and inactive are the calls of the source.

The compounds below were run on OVCAR-4 ovarian (assay: NCI-60 one-dose screen, 48 h (100 = growth as untreated, 0 = no growth, -100 = all killed)). Conditions: 10 µM unless noted.
Procedure: Growth inhibition of the OVCAR-4 human tumor cell line is measured as a screen for anti-cancer activity. Cells are grown in 96 well plates and exposed to the test compound for 48 hours. Compounds are tested at a single concentration, which is 10^-5 M for most compounds. The reported endpoint is percent growth (GI% or GIPRCNT), where numbers from 0 - 100% represent growth inhibition, and numbers from -100% - 0 represent cell death. For example, a value of 40 represents 60% growth inhibition. A value of 0 means no net growth occurred over the course of the experiment. A value of -40 indicates 40% of cells at the beginning of the experiment died by the end of the experiment. A value of -100 means all cells are dead at the end of the experiment.
NCI-60 Human Tumor Cell Lines Screen was performed using the standard one-dose NCI protocol, which is described in more detail at https://dtp.cancer.gov/discovery_development/nci-60/default.htm.
Compounds with GIPRCNT values below 10 were considered active. Activity score was based on GIPRCNT using the following formula: […]
Score is 0 for GIPRCNT values of 100 or above, 50 for GIPRCNT values of 0, and 100 for GIPRCNT values of -100.

| SMILES | growth |
| --- | --- |
| CC(C)c1ccccc1NC(=O)N1CCC(C(C)C)CC1 | 96.7% (inactive) |
| COc1cccc(C(=O)O)c1OC | 95% (inactive) |
| C1Cc2onc(-c3noc4c3CCC4)c2C1 | 105% (inactive) |
| CCOC(=O)CSCCC#N | 105% (inactive) |
| CC(C)(CC(=O)O)CC(=O)O | 108% (inactive) |
| COC1OC(COC(C)=O)C(OC(C)=O)C(OC(C)=O)C1OC(C)=O (stereo not given) | 86.5% (inactive) |
| NNC(=O)c1ccccc1N | 106% (inactive) |
| Ic1cccs1 | 102% (inactive) |
| CN=S(=O)(OCCCCCOS(=O)(=NC)c1ccc(C)cc1)c1ccc(C)cc1 (stereo not given) | 82.8% (inactive) |
| O=C1C=Cc2ccccc2/C1=C/c1[nH]c(=O)[nH]c1O | 41% (inactive) |
| Nc1nc(N)nc(N2CCCCC2)n1 | 111% (inactive) |
| CC(=O)OCC1OC(n2cnc3c(=S)nc(N)[nH]c32)C(OC(C)=O)C1OC(C)=O (stereo not given) | 82.5% (inactive) |
| CC(=O)NCNC(C)=O | 110% (inactive) |
| CC(=O)NC(CCC(=O)c1ccccc1)C(=O)O (stereo not given) | 100% (inactive) |
| O=Cc1c(O)c2ccccc2[nH]c1=O | 106% (inactive) |
| C=C1C(=O)C2CCN1CC2 | 101% (inactive) |
| O=C(c1ccc(Cl)cc1)N1CCCCC1 | 113% (inactive) |
| Cc1cccc2ccccc12 | 108% (inactive) |
| CCOC(=O)c1ccc(NC(C)=O)o1 | 107% (inactive) |
| CN(C)c1ccc2c(N(C)C)cc(N(C)C)nc2c1 | 72.1% (inactive) |

| SMILES | growth |
| --- | --- |
| CC(C)N1CC(=O)N2CSCC2C1=O (stereo not given) | 123% (inactive) |
| CN(C(=S)S(=O)(=O)C12CC3CC(CC(C3)C1)C2)c1ccccc1 | 104% (inactive) |
| CN1CCCN(C(c2ccccc2)c2ccc(Cl)cc2)CC1 (stereo not given) | 84.2% (inactive) |
| Cc1ccc(NCN2C(=O)c3ccccc3C2=O)c(C)n1 | 119% (inactive) |
| O=C(NCc1ccco1)Nc1cccc2c(NC(=O)NCc3ccco3)cccc12 | 92.3% [100 µM] (inactive) |
| ON1CCCC1 | 107% (inactive) |
| O=S(=O)(O)c1cccnc1 | 114% (inactive) |
| Nc1ncnc(Nc2ccc(C(F)(F)F)cc2)n1 | 107% (inactive) |
| Cc1nc(C)c(C(=O)O)cc1C(=O)O | 122% (inactive) |
| CC(=O)N(C(C)=O)c1ccc(C)cc1 | 101% (inactive) |
| O=C(Nc1ccc([N+](=O)[O-])cc1)C(=O)Nc1ccc([N+](=O)[O-])cc1 | 121% (inactive) |
| CCN1CCCC(N2c3ccccc3Sc3ccccc32)C1 (stereo not given) | 97.9% (inactive) |
| CSc1cnc2ccccc2n1 | 115% (inactive) |
| Cc1ccc2nc(N)nnc2c1 | 108% (inactive) |
| CCCC(=O)c1cccs1 | 103% (inactive) |
| Nc1ccccc1SC1CC(=O)N(c2ccc(Cl)c(Cl)c2)C1=O (stereo not given) | 92.1% (inactive) |
| CC(C)NC(=O)OCc1c(COC(=O)NC(C)C)c(-c2ccc(Cl)cc2)n2c1CCC2 | 48.9% (inactive) |
| N#CC1(O)CCCCC1 | 126% (inactive) |
| N#C/C(=C\NC(=S)N=Nc1c(O)[nH]c2ccccc12)c1nc2ccccc2s1 | 93.7% (inactive) |
| CCNC(=O)Oc1ccc[nH]c1=O | 98.3% (inactive) |
